# Test results published in paper PMC7862700, “An all-to-all approach to the identification of sequence-specific readers for epigenetic DNA modifications on cytosine”.
# Tests used:
# Test in all cases: DAPPL (digital affinity profiling via proximity ligation, sequencing); 10 mM Tris-HCl pH 7.5, 50 mM NaCl, 1 mM DTT, 4% glycerol, room temperature, 30 min; GST-TFs on glutathione beads, 16-mer random dsDNA library, 0.1% formaldehyde crosslink after washing; high values mean tight binding
# Conditions in all cases: protein: recombinant; tags: N-terminal GST; dsDNA, one strand shown
# ETV1 = ETV1 (Homo sapiens, UniProt P50549 1-477)
# Chain of ETV1 (P50549 whole entry, the tested form may be a part): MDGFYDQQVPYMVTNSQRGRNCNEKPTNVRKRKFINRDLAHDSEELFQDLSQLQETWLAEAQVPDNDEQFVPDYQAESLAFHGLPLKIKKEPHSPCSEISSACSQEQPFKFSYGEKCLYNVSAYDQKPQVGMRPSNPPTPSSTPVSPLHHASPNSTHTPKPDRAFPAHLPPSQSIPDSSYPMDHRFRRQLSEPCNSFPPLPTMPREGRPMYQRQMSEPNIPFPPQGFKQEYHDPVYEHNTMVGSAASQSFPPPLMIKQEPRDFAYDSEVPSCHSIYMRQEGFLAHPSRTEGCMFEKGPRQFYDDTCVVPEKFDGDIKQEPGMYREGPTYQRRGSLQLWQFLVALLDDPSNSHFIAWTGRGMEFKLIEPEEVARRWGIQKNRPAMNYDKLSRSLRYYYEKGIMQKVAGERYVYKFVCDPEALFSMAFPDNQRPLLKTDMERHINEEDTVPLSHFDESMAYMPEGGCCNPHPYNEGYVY
# Summary of the method: (§1)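 Each value of binding signal is a hexamer's read frequency for a factor divided by the same hexamer's frequency in the tag-only sample. Barcoded, bead-captured GST fusions of human transcription factors made in yeast were pooled with that sample and incubated with 200 nmole of a random double-stranded 16-mer DNA library in Tris/NaCl/DTT/glycerol buffer at room temperature for 30 min. Washing, 0.1% formaldehyde crosslinking, proximity ligation, PCR and Illumina NextSeq500 sequencing followed.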
# ERF = biological target: T1, ERF (Homo sapiens, UniProt P50548 1-548)
# T1 sequence: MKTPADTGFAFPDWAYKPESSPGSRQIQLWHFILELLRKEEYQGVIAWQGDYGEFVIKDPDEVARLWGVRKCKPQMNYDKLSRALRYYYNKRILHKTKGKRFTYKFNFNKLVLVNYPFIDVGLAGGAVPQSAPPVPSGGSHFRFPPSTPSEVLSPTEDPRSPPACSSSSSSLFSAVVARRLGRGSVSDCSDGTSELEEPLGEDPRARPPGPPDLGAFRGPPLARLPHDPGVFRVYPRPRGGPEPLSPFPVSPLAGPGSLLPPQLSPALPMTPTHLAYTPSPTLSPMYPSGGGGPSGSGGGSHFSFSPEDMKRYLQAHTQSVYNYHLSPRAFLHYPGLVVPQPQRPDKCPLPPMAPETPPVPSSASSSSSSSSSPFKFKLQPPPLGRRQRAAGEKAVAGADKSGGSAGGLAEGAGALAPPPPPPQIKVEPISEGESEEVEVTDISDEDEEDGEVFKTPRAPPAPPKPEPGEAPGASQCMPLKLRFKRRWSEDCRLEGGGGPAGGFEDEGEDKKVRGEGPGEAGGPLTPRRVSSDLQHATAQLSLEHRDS
# Summary of the method: as §1
# ETV3L = biological target: T2, ETV3L (Homo sapiens, UniProt Q6ZN32 1-361)
# T2 sequence: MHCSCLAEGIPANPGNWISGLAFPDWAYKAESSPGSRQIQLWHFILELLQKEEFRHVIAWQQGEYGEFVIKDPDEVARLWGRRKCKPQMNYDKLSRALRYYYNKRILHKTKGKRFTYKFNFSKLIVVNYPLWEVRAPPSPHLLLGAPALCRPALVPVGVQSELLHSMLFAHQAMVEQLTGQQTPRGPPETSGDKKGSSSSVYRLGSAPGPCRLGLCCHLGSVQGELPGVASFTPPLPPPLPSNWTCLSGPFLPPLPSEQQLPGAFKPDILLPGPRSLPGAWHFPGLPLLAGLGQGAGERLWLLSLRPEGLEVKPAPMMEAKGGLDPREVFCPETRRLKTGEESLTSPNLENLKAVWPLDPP
# Summary of the method: as §1
# ETS2 = biological target: T3, ETS2 (Homo sapiens, UniProt P15036 1-469)
# T3 sequence: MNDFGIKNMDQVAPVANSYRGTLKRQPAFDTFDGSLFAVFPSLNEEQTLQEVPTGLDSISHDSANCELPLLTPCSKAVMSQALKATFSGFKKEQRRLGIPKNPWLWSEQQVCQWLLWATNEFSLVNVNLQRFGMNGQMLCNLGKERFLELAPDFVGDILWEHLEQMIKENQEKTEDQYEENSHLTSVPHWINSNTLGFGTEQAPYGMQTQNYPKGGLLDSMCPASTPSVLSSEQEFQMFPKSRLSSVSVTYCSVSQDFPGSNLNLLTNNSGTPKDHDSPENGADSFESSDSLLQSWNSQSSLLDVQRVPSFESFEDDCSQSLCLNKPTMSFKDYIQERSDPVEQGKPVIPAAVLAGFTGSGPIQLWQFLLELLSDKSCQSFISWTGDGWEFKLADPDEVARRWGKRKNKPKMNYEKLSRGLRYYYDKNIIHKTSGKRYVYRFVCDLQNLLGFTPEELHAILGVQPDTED
# Summary of the method: as §1
# SPDEF = biological target: T4, SPDEF (Homo sapiens, UniProt O95238 1-335)
# T4 sequence: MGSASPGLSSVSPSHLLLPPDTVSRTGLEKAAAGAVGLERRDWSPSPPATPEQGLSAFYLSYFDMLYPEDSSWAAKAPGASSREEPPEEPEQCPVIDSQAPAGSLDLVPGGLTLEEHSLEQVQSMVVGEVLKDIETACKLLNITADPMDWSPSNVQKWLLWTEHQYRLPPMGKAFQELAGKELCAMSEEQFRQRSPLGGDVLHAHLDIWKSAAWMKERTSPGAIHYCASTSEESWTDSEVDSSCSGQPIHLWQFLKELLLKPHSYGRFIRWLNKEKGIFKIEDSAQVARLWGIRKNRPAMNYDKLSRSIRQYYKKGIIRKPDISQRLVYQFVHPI
# Summary of the method: as §1
# ETV7 = biological target: T5, ETV7 (Homo sapiens, UniProt Q9Y603 1-341)
# T5 sequence: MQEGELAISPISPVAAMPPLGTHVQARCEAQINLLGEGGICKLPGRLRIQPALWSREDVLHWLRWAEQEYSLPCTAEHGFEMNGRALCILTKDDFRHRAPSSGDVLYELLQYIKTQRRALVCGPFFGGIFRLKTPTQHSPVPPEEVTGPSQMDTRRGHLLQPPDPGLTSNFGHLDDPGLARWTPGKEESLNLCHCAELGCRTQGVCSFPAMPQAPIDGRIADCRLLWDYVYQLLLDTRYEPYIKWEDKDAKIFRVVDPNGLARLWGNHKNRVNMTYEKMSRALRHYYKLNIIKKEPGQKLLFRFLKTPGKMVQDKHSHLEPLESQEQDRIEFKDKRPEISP
# Summary of the method: as §1
# ELF5 = biological target: T6, ELF5 (Homo sapiens, UniProt Q9UKW6-2 1-255)
# T6 sequence: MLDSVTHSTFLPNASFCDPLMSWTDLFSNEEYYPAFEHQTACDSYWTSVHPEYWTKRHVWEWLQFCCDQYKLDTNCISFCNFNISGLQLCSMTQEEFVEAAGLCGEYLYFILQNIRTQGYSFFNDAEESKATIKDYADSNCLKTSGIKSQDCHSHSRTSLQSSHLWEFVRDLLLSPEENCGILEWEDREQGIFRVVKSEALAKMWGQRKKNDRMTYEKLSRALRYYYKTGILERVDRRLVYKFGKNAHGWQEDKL
# Summary of the method: as §1
# ETV3 = biological target: T7, ETV3 (Homo sapiens, UniProt P41162-2 1-143)
# T7 sequence: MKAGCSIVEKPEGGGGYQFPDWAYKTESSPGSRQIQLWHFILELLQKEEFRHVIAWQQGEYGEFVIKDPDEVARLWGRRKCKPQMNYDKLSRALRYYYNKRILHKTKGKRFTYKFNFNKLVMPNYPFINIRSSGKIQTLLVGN
# Summary of the method: as §1
# ETV6 = ETV6 (Homo sapiens, UniProt P41212 1-452)
# Chain of ETV6 (P41212 whole entry): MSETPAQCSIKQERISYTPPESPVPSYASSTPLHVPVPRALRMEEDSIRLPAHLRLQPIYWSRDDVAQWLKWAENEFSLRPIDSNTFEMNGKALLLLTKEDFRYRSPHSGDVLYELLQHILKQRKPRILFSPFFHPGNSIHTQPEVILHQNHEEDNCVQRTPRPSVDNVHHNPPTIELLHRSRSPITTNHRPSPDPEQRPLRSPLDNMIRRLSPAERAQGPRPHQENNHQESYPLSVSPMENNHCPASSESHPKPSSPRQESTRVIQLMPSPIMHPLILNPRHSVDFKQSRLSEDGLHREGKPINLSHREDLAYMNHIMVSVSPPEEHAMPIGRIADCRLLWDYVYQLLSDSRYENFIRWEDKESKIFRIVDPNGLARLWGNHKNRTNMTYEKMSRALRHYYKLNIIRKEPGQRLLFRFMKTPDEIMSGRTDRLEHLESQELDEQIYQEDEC
# Summary of the method: as §1
sequence,measurement,setting,value
CTAACA,binding signal,ETV1,"1.15 fold enrichment (6-mer frequency, TF over GST control)"
same,binding signal,ERF,"1.29 fold enrichment (6-mer frequency, TF over GST control)"
same,binding signal,ETV3L,"1.22 fold enrichment (6-mer frequency, TF over GST control)"
same,binding signal,ETS2,"1.21 fold enrichment (6-mer frequency, TF over GST control)"
same,binding signal,SPDEF,"1.29 fold enrichment (6-mer frequency, TF over GST control)"
same,binding signal,ETV7,"1.16 fold enrichment (6-mer frequency, TF over GST control)"
same,binding signal,ELF5,"1.15 fold enrichment (6-mer frequency, TF over GST control)"
same,binding signal,ETV3,"1.14 fold enrichment (6-mer frequency, TF over GST control)"
same,binding signal,ETV6,"1.18 fold enrichment (6-mer frequency, TF over GST control)"
